From PubChem BioAssay (Tox21)
Where “and” joins values, the source holds several entries; their conditions need not be identical. Identical values can stand only once. Some structures have more than one record in an assay (separate samples or runs), and their calls can disagree. Calls of active or inactive are those of the source. Entries that show only a call come without a potency. Unless noted, calls come from the whole dose curve; as a rule, active = well fitted curve in the direction sought with a large enough effect in the repeat runs; inconclusive = weak or mixed curves; inactive = no such curve, though single readings can be large; an effect the other way counts as inactive or inconclusive. Non-standard residues stand in square brackets, D forms with d. Residues, ends and D or L forms follow the SMILES beside them. Orn = NCCC[C@H](N)C(=O)O

Tests used:
[1] = qHTS assay to identify small molecule antagonists of the glucocorticoid receptor (GR) signaling pathway - cell viability counter screen (AID 720693); note: nearly all actives have a fitted effect of over 55% in size; note: potency is the fitted concentration of half-maximal effect
[2] = qHTS assay for identifying genotoxic compounds that show differential cytotoxicity against isogenic chicken DT40 cell lines with known DNA damage response pathways - wild type cell line (AID 743012); note: nearly all actives have a fitted effect of over 60% in size; note: potency is the fitted concentration of half-maximal effect
How it was run: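 CellTiter-Glo luminescence readout of viability in wild type DT40 cells after 40 h compound exposure at 37 C/5% CO2; 300 cells/well; reagent incubated 30 min at room temperature before reading.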

[3] = qHTS assay for identifying genotoxic compounds that show differential cytotoxicity against isogenic chicken DT40 cell lines with known DNA damage response pathways - Rev3 mutant cell line (AID 743014); note: nearly all actives have a fitted effect of over 55% in size; note: potency is the fitted concentration of half-maximal effect
[4] = qHTS assay for identifying genotoxic compounds that show differential cytotoxicity against isogenic chicken DT40 cell lines with known DNA damage response pathways - Rad54/Ku70 mutant cell line (AID 743015); note: nearly all actives have a fitted effect of over 60% in size; note: potency is the fitted concentration of half-maximal effect
[5] = qHTS assay to identify small molecule antagonists of the androgen receptor (AR) signaling pathway - cell viability counter screen (AID 743033; note: nearly all actives have a fitted effect of over 45% in size; note: potency is the fitted concentration of half-maximal effect)
[6] = qHTS assay to identify small molecule antagonists of the androgen receptor (AR) signaling pathway using the MDA cell line - cell viability counter screen (AID 743041; note: nearly all actives have a fitted effect of over 45% in size; note: potency is the fitted concentration of half-maximal effect)
How it was run: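 Using the breast carcinoma line MDA-kb2 AR-luc, test chemicals were co-incubated with R1881 for 16 h; CellTiter-Fluor reagent, added at 15.5 h, provided a fluorescence measure of live cells.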

[7] = qHTS assay to identify small molecule antagonists of the thyroid receptor (TR) signaling pathway - cell viability counter screen (AID 743064); note: nearly all actives have a fitted effect of over 50% in size; note: potency is the fitted concentration of half-maximal effect
How it was run: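 GH3.TRE-Luc rat pituitary cells carrying a TRE-luciferase reporter were treated with compound plus 1 nM T3 (final) for 23.5 h at 37 °C. Viability was then read in the same wells by CellTiter-Fluor fluorescence after a further 30 min.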

[8] = qHTS assay to identify small molecule antagonists of the thyroid receptor (TR) signaling pathway (AID 743065); note: nearly all actives have a fitted effect of over 55% in size; note: potency is the fitted concentration of half-maximal effect
How it was run: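 Antagonism measured as loss of luciferase signal in GH3 cells stably carrying a TRE-luciferase reporter, co-treated with compound and T3 (1 nM final) for 23.5 h at 37 C. Viability was read in the same well by CellTiter-Fluor.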

[9] = qHTS assay to identify small molecule antagonists of the estrogen receptor alpha (ER-alpha) signaling pathway - cell viability counter screen (AID 743074; calls by dose curve; note: nearly all actives have a fitted effect of over 45% in size; note: potency is the fitted concentration of half-maximal effect)
[10] = biological target: Estrogen receptor (Homo sapiens) (UniProt P03372); assay: qHTS assay to identify small molecule agonists of the estrogen receptor alpha (ER-alpha) signaling pathway (AID 743075; calls by dose curve)
Sequence of Estrogen receptor (Homo sapiens) (P03372 whole entry, looked up): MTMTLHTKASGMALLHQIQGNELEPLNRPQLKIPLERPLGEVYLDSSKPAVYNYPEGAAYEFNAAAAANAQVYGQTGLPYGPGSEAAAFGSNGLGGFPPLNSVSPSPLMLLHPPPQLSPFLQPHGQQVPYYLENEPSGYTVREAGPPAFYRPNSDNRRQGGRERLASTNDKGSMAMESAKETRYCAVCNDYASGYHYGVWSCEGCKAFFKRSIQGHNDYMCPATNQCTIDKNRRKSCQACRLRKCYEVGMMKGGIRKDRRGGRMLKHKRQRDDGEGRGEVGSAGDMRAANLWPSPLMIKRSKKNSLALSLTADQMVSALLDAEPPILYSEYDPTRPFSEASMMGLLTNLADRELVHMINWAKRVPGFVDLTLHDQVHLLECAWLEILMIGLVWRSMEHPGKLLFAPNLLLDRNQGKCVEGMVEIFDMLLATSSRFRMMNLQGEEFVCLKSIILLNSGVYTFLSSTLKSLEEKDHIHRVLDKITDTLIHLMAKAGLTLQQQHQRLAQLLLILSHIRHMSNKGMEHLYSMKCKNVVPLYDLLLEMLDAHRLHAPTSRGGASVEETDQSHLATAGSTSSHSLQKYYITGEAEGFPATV

Aromatase (Homo sapiens) = Aromatase (Homo sapiens) (UniProt P11511); assay: qHTS assay to identify aromatase inhibitors (AID 743083); note: nearly all actives have a fitted effect of over 55% in size; note: potency is the fitted concentration of half-maximal effect
Sequence of Aromatase (Homo sapiens) (P11511 whole entry, looked up): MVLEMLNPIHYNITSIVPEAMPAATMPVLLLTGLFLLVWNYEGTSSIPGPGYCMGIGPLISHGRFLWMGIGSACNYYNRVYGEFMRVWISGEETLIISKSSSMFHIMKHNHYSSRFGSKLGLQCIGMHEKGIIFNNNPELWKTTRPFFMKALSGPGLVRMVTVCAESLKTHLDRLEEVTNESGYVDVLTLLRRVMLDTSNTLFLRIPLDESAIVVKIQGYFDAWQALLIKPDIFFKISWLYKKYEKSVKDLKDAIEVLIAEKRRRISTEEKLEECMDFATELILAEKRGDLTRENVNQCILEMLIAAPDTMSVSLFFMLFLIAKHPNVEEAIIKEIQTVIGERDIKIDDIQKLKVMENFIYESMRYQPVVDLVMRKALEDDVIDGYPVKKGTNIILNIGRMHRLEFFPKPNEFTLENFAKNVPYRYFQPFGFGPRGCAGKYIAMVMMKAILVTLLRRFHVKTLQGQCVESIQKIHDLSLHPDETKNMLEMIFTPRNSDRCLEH

[11] = system: thyroid hormone receptor (rat, GH3 cells); assay: qHTS assay to identify small molecule agonists of the thyroid receptor (TR) signaling pathway (AID 743066; calls by dose curve)
[12] = biological target: Estrogen receptor (Homo sapiens) (UniProt P03372); assay: qHTS assay to identify small molecule antagonists of the estrogen receptor alpha (ER-alpha) signaling pathway (AID 743069; active = well fitted curve in the direction sought with a large enough effect in the signal ratio in the repeat runs, not every such curve was filed as active; inconclusive = weak or mixed curves, or effect the other way; inactive = no such curve, though single readings can be large or run the other way; the % refers to the signal ratio; note: potency is the fitted concentration of half-maximal effect)
How it was run: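 Fluorescence intensity from a beta-lactamase FRET substrate served as the read-out. Cells: HEK293 with stably integrated ER-alpha-UAS-bla reporter. Agonist 17beta-estradiol was co-added with compounds; incubation 18 hr at 37C, substrate 2 hr at room temperature.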

[13] = biological target: Estrogen receptor (Homo sapiens) (UniProt P03372); assay: qHTS assay to identify small molecule agonists of the estrogen receptor alpha (ER-alpha) signaling pathway using the BG1 cell line (AID 743079); note: nearly all actives have a fitted effect of over 20% in size; note: potency is the fitted concentration of half-maximal effect
[14] = qHTS assay to identify small molecule antagonists of the estrogen receptor alpha (ER-alpha) signaling pathway using the BG1 cell line (AID 743080; calls by dose curve;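 note: BG1 cells stimulated with 17beta-estradiol alongside compound; nearly all actives have a fitted effect of over 25% in size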; note: potency is the fitted concentration of half-maximal effect)
How it was run: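 BG1Luc4E2, endogenous ER-alpha, 4xERE-luc; 5 d charcoal-stripped FBS, phenol red free; 24 h plating; cpd + 17beta-estradiol 21.5 h, 37 C/5% CO2; CellTiter-Fluor viability 30 min, then ONE-Glo luciferase 30 min RT.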

[15] = qHTS assay to identify small molecule antagonists of the estrogen receptor alpha (ER-alpha) signaling pathway using the BG1 cell line - cell viability counter screen (AID 743081);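 note: compound given together with 17beta-estradiol as the ER stimulus; series mostly up to about 70 µM; nearly all actives have a fitted effect of over 45% in size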
[16] = biological target: Androgen receptor (Homo sapiens) (UniProt P10275); assay: qHTS assay to identify small molecule agonists of the androgen receptor (AR) signaling pathway using the MDA cell line (AID 743040; note: nearly all actives have a fitted effect of over 20% in size)
Sequence of Androgen receptor (Homo sapiens) (P10275 whole entry, looked up): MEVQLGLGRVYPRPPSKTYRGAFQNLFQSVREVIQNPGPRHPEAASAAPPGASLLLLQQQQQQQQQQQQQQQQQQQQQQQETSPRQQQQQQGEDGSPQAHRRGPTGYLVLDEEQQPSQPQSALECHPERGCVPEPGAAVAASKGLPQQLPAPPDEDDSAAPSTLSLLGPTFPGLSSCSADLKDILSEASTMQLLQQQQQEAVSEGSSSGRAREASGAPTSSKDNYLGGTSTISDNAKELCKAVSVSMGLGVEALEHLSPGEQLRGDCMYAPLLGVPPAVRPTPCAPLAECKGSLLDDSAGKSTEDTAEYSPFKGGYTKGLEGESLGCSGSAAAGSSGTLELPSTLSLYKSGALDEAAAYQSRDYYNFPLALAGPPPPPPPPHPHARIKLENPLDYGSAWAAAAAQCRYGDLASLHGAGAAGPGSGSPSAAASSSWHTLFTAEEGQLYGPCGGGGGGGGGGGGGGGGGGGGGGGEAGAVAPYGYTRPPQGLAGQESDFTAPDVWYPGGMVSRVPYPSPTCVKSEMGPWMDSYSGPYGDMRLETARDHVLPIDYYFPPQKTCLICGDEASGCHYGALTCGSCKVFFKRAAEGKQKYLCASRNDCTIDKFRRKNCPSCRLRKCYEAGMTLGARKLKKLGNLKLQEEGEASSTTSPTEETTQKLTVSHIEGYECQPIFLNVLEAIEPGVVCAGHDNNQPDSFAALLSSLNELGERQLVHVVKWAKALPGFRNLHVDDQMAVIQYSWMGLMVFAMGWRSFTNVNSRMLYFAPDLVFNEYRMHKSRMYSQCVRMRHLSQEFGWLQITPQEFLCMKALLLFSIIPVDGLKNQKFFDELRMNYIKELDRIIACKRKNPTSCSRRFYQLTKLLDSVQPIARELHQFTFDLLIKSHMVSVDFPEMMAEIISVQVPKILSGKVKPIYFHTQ
How it was run: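 Stable MMTV-luciferase reporter in MDA-kb2 cells; note the promoter carries GR as well as AR response elements. 16 h compound treatment, 37C, 0% CO2; ONE-Glo luminescence endpoint.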

[17] = biological target: Androgen receptor (Homo sapiens) (UniProt P10275); assay: qHTS assay to identify small molecule antagonists of the androgen receptor (AR) signaling pathway using the MDA cell line (AID 743042)
How it was run: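 Antagonist mode: compounds plus R1881 agonist added to MDA-kb2 AR-luc cells, incubated 16 h at 37C. Luciferase reporter luminescence quantified, with multiplexed CellTiter-Fluor readout for cell viability.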

SMILES | Potency [1] | Potency [2] | Potency [3] | Potency [4] | Potency [5] | Potency [6] | Potency [7] | Potency [8] | Potency [9] | Potency [10] | Potency (Aromatase (Homo sapiens)) | Potency [11] | Potency [12] | Potency [13] | Potency [14] | Potency [15] | Potency [16] | Potency [17]
CC(C)C[C@@H]1NC(=O)[C@H](CCCN)NC(=O)[C@H](C(C)C)NC(=O)[C@@H]2CCCN2C(=O)[C@@H](Cc2ccccc2)NC(=O)[C@H](CC(C)C)NC(=O)[C@H](CCCN)NC(=O)[C@H](C(C)C)NC(=O)[C@@H]2CCCN2C(=O)[C@@H](Cc2ccccc2)NC1=O (cyclo(V[Orn]L[dF]PV[Orn]L[dF]P)) | 19 µM (active) | 0.376 µM (active) | 0.075 µM (active) | 0.0944 µM (active) | 2.68 µM (active) | 1.97 µM (active) | 2.11 µM (active) | 0.841 µM (active) | 10.7 µM (active) | inactive | 1.88 µM (active) |  |  |  |  |  |  | 
C[C@H](Cc1ccc(O)c(O)c1)[C@@H](C)Cc1ccc(O)c(O)c1 | inactive | 10.6 µM (active) | 23.7 µM (active) | 10.6 µM (active) | inactive | inactive | 9.44 µM (active) | 8.41 µM (active) | inactive | inactive | inactive | inactive | inactive | inactive | inactive | inactive |  | 
C/C(=C(/CCO)SSCC1CCCO1)N(C=O)Cc1cnc(C)nc1N (centres undefined) | inactive | 23.7 µM (active) and 11.9 µM (active) | 23.7 µM (active) | 26.6 µM (active) | inactive | inactive | inactive | inactive | inactive | inactive | inactive and 29.8 µM (active) | inactive | inactive | inactive | inactive | inactive |  | 
O=C(O)/C=C/C(=O)Nc1ccc(S(=O)(=O)Nc2nccs2)cc1 | inactive | inactive | inactive | inactive | inactive | inactive | inactive | inactive | inactive | inactive | inactive | inactive | inactive | inactive | inactive | inactive |  | 
O=C1[O][Bi][O]c2ccccc21 | inactive | inactive | inactive | inactive | inactive | inactive | inactive |  | inactive | inactive | inactive | inactive | inactive | inactive | inactive | inactive |  | 
OCl | inactive | inactive | inactive | inactive | inactive | inactive | inactive |  | inactive | inactive | inactive | inactive | inactive | inactive | inactive | inactive |  | 
C=CCN1C(=O)C(CC(C)C)NC1=S (centres undefined) | inactive | inactive | inactive | inactive | inactive | inactive | inactive |  | inactive | inactive | inactive | inactive | inactive | inactive | inactive | inactive |  | 
CC(C)=CCC/C(C)=C/CC/C(C)=C/CC/C=C(\C)CC/C=C(\C)CCC=C(C)C | inactive | inactive | inactive | inactive | inactive | inactive | inactive | inactive | inactive | inactive | inactive | inactive | inactive | inactive | inactive | inactive |  | 
CO[C@H](C(=O)[C@@H](O)[C@@H](C)O)C1Cc2cc3cc(O[C@H]4C[C@@H](O[C@H]5C[C@@H](O)[C@H](O)[C@@H](C)O5)[C@@H](O)[C@@H](C)O4)c(C)c(O)c3c(O)c2C(=O)[C@H]1O[C@H]1C[C@@H](O[C@H]2C[C@@H](O[C@H]3C[C@](C)(O)[C@H](O)[C@@H](C)O3)[C@H](O)[C@@H](C)O2)[C@H](O)[C@@H](C)O1 (some centres undefined) | 1.34 µM (active) | 94.4 nM (active) and 47.3 nM (active) |  | 75 nM (active) and 33.5 nM (active) | inactive | inactive |  | 335 nM (active) and 237 nM (active) | inactive | inactive | 841 nM (active) and 668 nM (active) |  | 301 nM [inconclusive] (active) and 190 nM [inconclusive] (active) |  | 266 nM (active) and 335 nM (active) | inactive | inactive | 473 nM (active) and 266 nM (active)
CC[C@@H](C)[C@H](N)C(=O)O | inactive | inactive | inactive | inactive |  | inactive | inactive | inactive | inactive | inactive | inactive | inactive | inactive | 26.6 µM (active) | inactive | inactive |  | 
CN=C(N)NCCC[C@H](N)C(=O)O | inactive | inactive | inactive | inactive |  | inactive |  |  | inactive |  | inactive |  |  |  |  | inactive |  | 
NC(=O)[C@H]1O[C@@H](O)[C@H](O)[C@@H](O)[C@@H]1O | inactive | inactive | inactive | inactive |  | inactive | inactive | inactive | inactive |  | inactive | inactive |  |  |  | inactive |  | 
CN(C[C@@H](CC[N+]12CCC(C3CCCCC3)(CC1)CC2)c1ccc(Cl)c(Cl)c1)C(=O)c1cc(C(F)(F)F)cc(C(F)(F)F)c1 | 17.4 µM (active) | 6.86 µM (active) |  | 8.63 µM (active) | 19.5 µM (active) | 61.1 µM (active) | 21.7 µM (active) | 27.3 µM (active) | 49 µM (active) |  | 61.1 µM (active) |  |  |  |  |  | inactive | 54.5 µM (active)
